These results are taken from PubChem BioAssay (Tox21).

SMILES strings stand for the structures. Several values for one entry are separate records, joined by “and”; a condition that tells them apart may be missing. Identical values can stand only once. Records with an inconclusive call do not appear. Entries that show only a call come without a potency. More than one record can exist for a structure, and the calls need not agree. Activity calls are given as the source filed them. Calls follow the shape of the dose curve; as a rule, active = well fitted activation curve with a large enough effect in the repeat runs; inconclusive = weak or mixed curves; inactive = flat fitted curve, though single readings scatter.
Potency is read from the fitted curve at half-maximal effect.

The test can be described thus: A CellTox Green Cytotoxicity Assay to monitor cytotoxicity in HepG2 cells - 24 hour (AID 1224878). Also: nearly all actives have a fitted effect of over 45% in size. Conditions: CellTox Green fluorescence; series mostly up to 76.8 µM. From the text:
National Center for Advancing Translational Sciences [NCATS]
NIH Chemical Genomics Center [NCGC]
U.S. Environmental Protection Agency [EPA]
National Institutes of Environmental Health Sciences [NIEHS]
National Toxicology Program [NTP]
Cell-based models are critical for drug discovery. Determining the natural cytotoxic effects resulting from test compounds is an essential research activity. A CellTox Green Cytotoxicity Assay to monitor cytotoxicity in real time of continues cell culture during 40 hours of the compound treatment was used to screen Tox21 10K library compounds in HepG2 cells. CellTox Green Cytotoxicity Assay is a nonlytic, homogeneous, biofluorescent method to measure cytotoxicity in cell culture after experimental manipulation. The assay system uses a proprietary asymmetric cyanine dye that is excluded from viable cells but preferentially stains the dead cell's DNA. […] Viable cells produce no appreciable increases in fluorescence. Therefore, the fluorescence signal produced by the binding interaction with dead cell DNA is proportional to cytotoxicity.
The mixture of HepG2 cell suspension and reagents were dispensed at 600cells/6 ul/well in 1536-well tissue culture treated black solid bottom plates using a Multidrop dispenser. After the assay plates were incubated at a 37 C/5% CO2 incubator for 5 hours, 23 nL of compounds dissolved in DMSO, positive and negative controls was transferred to the assay plate by a pintool work station. The plates were incubated at 37 C for 40 hours. The fluorescence intensity were measured at 0h, 8h, 16h, 24h, 32h and 40h time points using ViewLux plate reader during compound treatment.
For `CNC(=O)Oc1cc(C)c(SC)c(C)c1`, the Potency entry is “inactive”.

Take `CO/C=C(/C(=O)OC)c1ccccc1Oc1cc(Oc2ccccc2C#N)ncn1`: the Potency entry was “inactive”.

Turning to `c1ccc2c(c1)Sc1ccccc1N2CC1CN2CCC1CC2` (configuration not stated), the Potency is 23.9 µM (active). Same read-out and setting: the same measure for `COc1ccc(C(c2ccc(OC)cc2)C(Cl)(Cl)Cl)cc1`: “inactive”.

`OCC(c1ccc(Cl)cc1)c1ccc(Cl)cc1`: the Potency was 38.9 µM (active). The same measure, in the same setting: under `CC(c1ccccc1)(c1ccc(O)cc1)c1ccc(O)cc1` stands 43.6 µM (active); under `CCOC(=O)C(O)(c1ccc(Cl)cc1)c1ccc(Cl)cc1`, “inactive and 38.9 µM (active)”; under `CN1CSC(=S)N(C)C1`, 10.9 µM (active) and 27.5 µM (active). With `O=C(Nc1ccccc1-c1ccc(Cl)cc1)c1cccnc1Cl`, the Potency is 41.2 µM (active).

Take `CC1COC(Cn2cncn2)(c2ccc(Oc3ccc(Cl)cc3)cc2Cl)O1` (configuration not stated): the Potency entry was “inactive”. `COc1cc(OC)c(OC)cc1C=O`: the Potency result was “inactive”.

As to `OC(Cc1ccccc1Cl)(Cn1[nH]cnc1=S)C1(Cl)CC1` (configuration not stated), the Potency result was “inactive”. On the same count and under the same terms, under `Cc1ccc(N(SC(F)(Cl)Cl)S(=O)(=O)N(C)C)cc1` stands 11 µM (active); under `O=S(=O)(C(Cl)(Cl)Cl)C(Cl)(Cl)Cl`, 27.5 µM (active). Same read-out and setting: the same measure for `O=C(c1ccccc1)C(Cl)Cl`: “inactive”; for `C[C@]12CC[C@@H](O)C[C@@H]1CC[C@@H]1[C@@H]2CC[C@]2(C)C(=O)CC[C@@H]12`: “inactive”; for `CCN(CC)C(=O)Cl`: “inactive”. The same measure, in the same setting: under `N#Cc1cc([N+](=O)[O-])ccc1N` stands “inactive”; under `Nc1ccc([N+](=O)[O-])cc1`, 43.6 µM (active). Take `Cc1ccc2nc3sc(=O)sc3nc2c1`: the cytotoxicity was -2.5% [at 15.8 µM] (inactive). Regarding `Oc1c(I)cc(I)cc1I`, the Potency result was “inactive”. Still for that read-out and setting: under `O=C1C(I)=CC(=C(c2cc(I)c(O)c(I)c2)c2ccccc2C(=O)O)C=C1I` stands “inactive”.
